Screens: PubChem, National Center for Advancing Translational Sciences (NCATS)
Hits are enriched below; roughly 0.92% of the tested compounds scored in any of these assays.
BLM inh: qHTS Assay for Inhibitors of Bloom's syndrome helicase (BLM); recombinant BLM DNA unwinding, fluorescence dequenching; AID 2528, 2010; RecQ-like DNA helicase BLM (Homo sapiens), P54132; actives 0.2% (n = 350,000); Potency, µM (top dose mostly 56.1 µM), without a hit: at the highest dose activity change, negative = inhibition, actives largely listed as inhibitors;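 also: plate controls were vehicle for no effect and no enzyme for full effect; nearly all actives have a fitted effect of over 35% in size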
TDP1 block: qHTS Assay for Inhibitors of Tyrosyl-DNA Phosphodiesterase (TDP1). Tyrosyl-DNA phosphodiesterase 1 (Homo sapiens), Q9NUW8. recombinant TDP1, AlphaScreen DNA substrate cleavage. Potency, µM (titrated, usually from 130 µM), inactives show top-dose activity change, negative = inhibition, actives largely listed as inhibitors. actives 0.28% (n = 350,000); also: % is scaled to controls: 0 for no effect and ±100 for the full control effect; nearly all actives have a fitted effect of over 40% in size
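Compounds were preincubated with Tdp1 (1 nM final) for 15 min at room temperature before substrate (15 nM final) started a 5 min reaction; beads (10 ug/ml final) were then added for 10 min before AlphaScreen detection.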
APE1 inh-1: qHTS Assay for Inhibitors of the Human Apurinic/apyrimidinic Endonuclease 1 (APE1). recombinant APE1, TAMRA/BHQ-2 abasic DNA cleavage fluorescence. actives 0.35% (n = 350,000). DNA repair nuclease/redox regulator APEX1 (Homo sapiens), P27695. Potency, µM (doses to about 65.8 µM), for the others: at the highest dose activity change, negative = inhibition, usual class: inhibitors;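 also: plate controls were vehicle for no effect and reference inhibitor for full effect; nearly all actives have a fitted effect of over 55% in size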
Target sequence (P27695 whole entry, looked up): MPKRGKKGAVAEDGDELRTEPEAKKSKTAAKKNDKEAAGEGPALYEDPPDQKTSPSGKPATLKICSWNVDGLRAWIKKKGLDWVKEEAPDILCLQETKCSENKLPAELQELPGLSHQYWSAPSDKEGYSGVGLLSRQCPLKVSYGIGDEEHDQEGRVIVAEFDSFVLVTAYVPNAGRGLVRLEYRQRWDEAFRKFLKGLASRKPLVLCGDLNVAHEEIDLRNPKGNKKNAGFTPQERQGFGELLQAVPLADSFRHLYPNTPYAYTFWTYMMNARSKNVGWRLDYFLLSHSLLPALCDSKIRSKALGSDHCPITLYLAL
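Activity was derived from the fluorescence gain between first and third kinetic reads (60 s intervals, ex 525/em 598 nm) after 50 nM THF-abasic TAMRA/BHQ-2 duplex was added to 0.75 nM APE1 preincubated 15 min with compound.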
RECQ1 inh-1: qHTS Assay for Inhibitors of RecQ-Like Dna Helicase 1 (RECQ1); ATP-dependent DNA helicase Q1 (Homo sapiens), P46063; RECQ1 DNA unwinding, red fluorescence kinetic read; Potency, µM (doses to about 57.3 µM), for inactives: top-dose activity, negative = inhibition, usual class: inhibitors; actives 0.54% (n = 240,000);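 also: plate controls were vehicle for no effect and no enzyme for full effect; nearly all actives have a fitted effect of over 30% in size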
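50 nM RECQ1T1 preincubated 15 min with compound in Tris pH 8.0 buffer with MgCl2, DTT, Tween-20 and 2.5 ug/ml poly(dI-dC); started with 200 nM TAMRA/BHQ-2 forked duplex and 2 mM ATP. Unwinding read as fluorescence (525/598 nm), two reads 2 h apart.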
FEN1 inh-1: qHTS Assay for the Inhibitors of Human Flap endonuclease 1 (FEN1); actives 0.35% (n = 390,000); AID 588795, 2011; Recombinant FEN1 flap cleavage, fluorescence, 15 min; P39748; Potency, µM (titrated, usually from 114 µM), for the others: top-dose activity change, negative = inhibition, actives largely listed as inhibitors; also: % is scaled to controls: 0 for no effect and ±100 for the full control effect; nearly all actives have a fitted effect of over 65% in size
Target sequence (P39748 whole entry, looked up): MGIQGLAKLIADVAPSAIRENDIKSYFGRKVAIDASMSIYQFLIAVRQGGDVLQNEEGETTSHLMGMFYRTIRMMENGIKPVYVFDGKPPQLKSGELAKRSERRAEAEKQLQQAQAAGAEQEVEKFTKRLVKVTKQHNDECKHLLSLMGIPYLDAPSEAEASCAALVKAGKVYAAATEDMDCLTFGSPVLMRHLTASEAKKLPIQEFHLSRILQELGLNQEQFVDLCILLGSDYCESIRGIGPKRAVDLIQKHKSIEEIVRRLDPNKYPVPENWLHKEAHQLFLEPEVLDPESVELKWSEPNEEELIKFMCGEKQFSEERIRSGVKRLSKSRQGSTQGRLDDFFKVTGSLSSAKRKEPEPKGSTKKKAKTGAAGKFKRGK
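Read-out was taken twice, immediately and after 15 min, following addition of 50 nM substrate to 10 nM FEN1 that had sat with test compound for 15 min at room temperature. Curves came from a four-parameter Hill model.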
DNA dye displace: Counterscreen for APE1 Inhibitors: Fluorescent Dye Displacement Assay. shares compounds with APE1 inh-1. DNA fluorescent dye displacement counterscreen, fluorescence. Potency, µM (titrated, usually from 28.5 µM), without a hit: at the top dose activity change, negative = inhibition, most hits filed as inhibitors. actives 7% (n = 480). AID 2564, 2010;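 also: loss of thiazole orange fluorescence as the dye is displaced from duplex DNA; 0% = ThO with dsDNA and no compound and -100% = ThO without dsDNA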
EndoIV counter: Counterscreen for APE1 Inhibitors: qHTS Assay for Inhibitors of Endonuclease IV; E. coli Endo IV, fluorogenic AP-site DNA cleavage; Potency, µM (highest dose often 27.1 µM), for inactives: at the top dose activity change, negative = inhibition, actives largely listed as inhibitors; actives 4% (n = 560); AID 2565, 2010; shares compounds with APE1 inh-1;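 also: plate controls were uninhibited enzyme wells for no effect and no enzyme buffer wells for full effect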
APE1 inh-2: Confirmation qHTS Assay for Inhibitors of the Human Apurinic/apyrimidinic Endonuclease 1 (APE1); AID 2572, 2010; actives 44% (n = 750); Potency, µM (doses to about 57.1 µM), for the others: at the top dose activity change, negative = inhibition, most hits filed as inhibitors; purified APE1, fluorogenic abasic-site DNA cleavage; shares compounds with APE1 inh-1; also: % is scaled to controls: 0 for no effect and ±100 for the full control effect; nearly all actives have a fitted effect of over 30% in size
APE1 FP: qHTS FP-Based Assay for Inhibitors of the Human Apurinic/apyrimidinic Endonuclease 1 (APE1). shares compounds with APE1 inh-1. APE1 binding to TAMRA-labelled double-stranded DNA, fluorescence polarization displacement. Potency, µM (series often up to 28.5 µM), for inactives: at the highest dose activity, negative = inhibition, hits mostly inhibitors. actives 7% (n = 480). AID 2573, 2010; also: % is scaled to controls: 0 for no effect and ±100 for the full control effect
RECQ1 inh conf: Confirmation qHTS Assay for Inhibitors of RecQ-Like Dna Helicase 1 (RECQ1); actives 28% (n = 610); Potency, µM (titrated, usually from 229 µM), without a hit: at the top dose activity change, negative = inhibition, hits mostly inhibitors; AID 2708, 2010; RECQ1 helicase DNA unwinding, fluorescence; shares compounds with RECQ1 inh-1; also: % is scaled to controls: 0 for no effect and ±100 for the full control effect; nearly all actives have a fitted effect of over 45% in size
ADP FP counter: Counterscreen for RECQ1 Inhibitors: ADP Fluorescence Polarization Displacement Assay | shares compounds with RECQ1 inh-1 | ADP fluorescence polarization displacement counterscreen | actives 27% (n = 530) | Potency, µM (top dose mostly 228 µM), inactives show top-dose activity change, negative = inhibition, usual class: inhibitors; also: % is scaled to controls: 0 for no effect and ±100 for the full control effect; nearly all actives have a fitted effect of over 45% in size
RECQ1 inh-2: Confirmation qHTS Assay for Inhibitors of RecQ-Like Dna Helicase 1 (RECQ1) - Round 2 Cherry Picks | recombinant RECQ1 DNA unwinding, red fluorescence | AID 504841, 2011 | shares compounds with RECQ1 inh-1 | actives 15% (n = 1,100) | Potency, µM (top dose mostly 119 µM), for the others: at the highest dose activity, negative = inhibition, actives largely listed as inhibitors; also: % is scaled to controls: 0 for no effect and ±100 for the full control effect; nearly all actives have a fitted effect of over 50% in size
FEN1 inh-2: qHTS Assay for the Inhibitors of FEN1: Confirmatory Assay for Cherry-picked Compounds. AID 720498, 2013. actives 79% (n = 880). Potency, µM, hits mostly inhibitors. shares compounds with FEN1 inh-1. FEN1 flap cleavage, TAMRA/BHQ2 fluorogenic DNA substrate; also: nearly all actives have a fitted effect of over 60% in size
* hit, by the source's call; i = inactive; u = inconclusive; x = no result shown; [ ] = dose if it differs, or a comment. Calls follow the shape of the dose curve; as a rule, active = well fitted curve in the direction sought with a large enough effect; inconclusive = small, poorly fitted or top-dose-only effect, or another doubt; inactive = no such curve, though single readings can be large; an effect the other way counts as inactive or inconclusive. Potency is read from the fitted curve at half-maximal effect.

SMILES | BLM inh | TDP1 block | APE1 inh-1 | RECQ1 inh-1 | FEN1 inh-1 | DNA dye displace | EndoIV counter | APE1 inh-2 | APE1 FP | FEN1 inh-2 | others
O=C(O)c1cccc(-n2cccc2/C=C/[N+](=O)[O-])c1 | 60% | x | 4µM* | u | u | -4% | 17% | 4.5µM* | u | 43*
O=C(O)CCc1nn2c3ccccc3n(CC(=O)c3cccs3)c2nc1=O | -4% | 4% | -2% | 2% | 14% | x | x | x | x | x | RECQ1 inh conf=7%;ADP FP counter=-4%
Cc1cccc(NC(=O)CN2C(=O)S/C(=C\c3ccc(-c4cccc(C(=O)O)c4C)o3)C2=O)c1 | u | 25µM* | u | -15% | 40µM* | x | x | 25µM* | x | 67*
O=C(COC(=O)Cc1cccc(C(F)(F)F)c1)NC(=O)NC1CCCC1 | x | -5% | -10% | x | -8% | x | x | x | x | x
COc1ccc(Br)cc1/C=c1\sc2nc(-c3ccco3)nn2c1=O | -25% | x | 28µM* | 8.9µM* | u | u | 6% | u | -14% | x | RECQ1 inh conf=20µM*;ADP FP counter=u
Cc1cc(N/N=C(/CCC(=O)O)C(=O)O)nc2ccccc12 | 2% | 8% | u | -4% | -4% | x | x | x | x | x | RECQ1 inh conf=9%;ADP FP counter=-13%
O=C1CC(=O)N(Cc2ccco2)C(=O)N1 | 63% | 10µM* | 10µM* | u | 28µM* | 4% | 21% | 5.6µM* | -8% | 24* | RECQ1 inh-2=u
O=C1/C(=C/C=C/c2ccco2)SC(=S)N1NS(=O)(=O)c1ccccc1 | u | x | 2.5µM* | 3.5µM* | 4µM* | -3% | 116% | 3.5µM* | u | 17*
Cc1cccc(CNC(=O)c2ccc(NC(=O)N3CCSc4ccccc43)cc2)c1 | -6% | -3% | x | x | 6% | x | x | x | x | x
O=C(O)c1ccc(-n2cccc2/C=C2/NC(=O)N(c3cccc(Cl)c3)C2=O)cc1 | -15% | 1.6µM* | 2.8µM* | 22µM* | 40µM* | u | 15% | 13µM* | 11µM* | 67*
O=C(Cn1ncc(Cl)c(Cl)c1=O)N1CCOCC1 | -4% | 0% | -4% | -2% | -2% | x | x | x | x | x
CCC1=NN2C(=N)/C(=C\c3ccc(OCc4cc(=O)n5nc(CC)sc5n4)c(OC)c3)C(=O)N=C2S1 | 14µM* | 40µM* | u | 7.1µM* | 50µM* | x | x | 32µM* | x | 38* | RECQ1 inh-2=u
CCCCNC(=O)COC(=O)c1c2c(nc3ccccc13)CCC2 | u | -15% | -20% | x | -7% | x | x | x | x | x
CC(=O)C1CCC2C3CC=C4CC(SC(=N)N)CCC4(C)C3CCC12C (configuration not stated) | x | x | x | x | u | x | x | x | x | u
Fc1ccc(C2CC(c3cccs3)=NN2c2ccccc2)cc1 (configuration not stated) | -10% | x | -6% | i | -8% | x | x | -17% | x | x
CC(C(=O)O)N1C(=O)/C(=C/C=C/c2ccco2)SC1=S (configuration not stated) | u | u | 2.8µM* | 6.3µM* | 7.9µM* | 7% | 97% | 0.89µM* | 13µM* | 15*
CCCCCc1c2c(cc(O)c1C(=O)O)OC(=O)c1c(cc(OC)cc1C(=O)CCCC)O2 | -1% | 10%[56.1 µM] | -1% | u | -22% | x | x | x | x | x | RECQ1 inh-2=u
NC(=O)c1ccc(-n2nnnc2SCC(=O)Nc2ccccc2)cc1 | -14% | x | 56% | x | 6% | x | x | x | x | x
CCOc1ccccc1NC(=O)c1ccc(OCC)c([N+](=O)[O-])c1 | -1% | 6% | 2% | 0% | -1% | x | x | x | x | x
Cc1oc(-c2ccccc2Cl)nc1CS(=O)(=O)CC(=O)NCc1ccc(F)cc1 | -2% | 4% | x | x | -11% | x | x | x | x | x
O=C(CSc1nnc(-c2cccc(S(=O)(=O)N3CCCC3)c2)n1-c1ccccc1)Nc1ccc(C(=O)O)cc1 | u | 79µM* | -2% | -13% | u | x | x | u | x | 76*
